Laboratory results taken from PubChem BioAssay (EPA / NIEHS).
Records with an inconclusive call do not appear. Calls of active or inactive are those of the source. Rule for the calls: active = hit-call score of the fitted dose curve at least 0.9, where 1 is the maximum; inconclusive = response in the unintended direction; inactive = score below 0.9.

What follows are compounds tested on Cytochrome P450 3A4 (Homo sapiens) (UniProt P08684) (assay: CLD_CYP3A4_6hr: CellzDirect (CLD) Gene Expression Assay for xenobiotic metabolism (CYP3A4) at 6 hours (AID 2283680)).
Method: CLD_6hr is a cell-based, multiplexed-readout assay that uses hepatocyte, a human liver primary cell, with measurements taken at 6 hours after chemical dosing in a 96-well plate.CLD_CYP3A4_6hr is one of 16 assay component(s) measured or calculated from the CLD_6hr assay. It is designed to make measurements of mRNA induction, a form of inducible reporter, as detected with chemiluminescence signals by Quantitative Nuclease Protection Assay (qNPA) technology.Data from the assay component CLD_CYP3A4_6hr was analyzed at the endpoint, CLD_CYP3A4_6hr, in the positive analysis fitting direction relative to DMSO as the negative control and baseline of activity. Using a type of inducible reporter, gain-of-signal activity can be used to understand changes in the reporter gene as they relate to the gene CYP3A4. Furthermore, this assay endpoint can be referred to as a primary readout. To generalize the intended target to other relatable targets, this assay endpoint is annotated to the cyp intended target family, where subfamily is xenobiotic metabolism.
Human hepatocyte cultures were treated daily for two consecutive days with fresh dosing solutions containing appropriate concentrations of the 320 ToxCast chemicals (chemical identities were blinded to CellzDirect and other ToxCast collaborators), vehicle control (0.2% DMSO), and positive control inducers as summarized in Table 1. Due to the large number of treatment groups and chemicals examined, the ToxCast chemicals were divided into two groups (spanning two independent cultures of hepatocytes from separate donor preparations (Hu778: ToxCast plates 1 and 2; Hu776: ToxCast plates 3 and 4). Each preparation of human hepatocyte cultures was treated with respective vehicle control, medium only control, set of six positive controls/reference chemicals for the five hepatic receptor pathways, and a subset of eight of the ToxCast chemicals (indoxacarb, pyrithiobac-sodium, norflurazon, cyhalofop-butyl, methomyl, thiram, acetochlor, and propiconazole). These replicate data, coupled with internal replicates designed within the blinded ToxCast chemical library, provided additional data to evaluate interindividual differences between hepatocyte preparations and their potential impact on chemical profiles.Cell morphology and integrity were evaluated using phase-contrast microscopy as an indicator of hepatocyte cell health (Tyson & Green, 1987). Cultures for each treatment group (i.e., media, vehicle [0.2% DMSO], positive control inducers [multiple concentrations], and the ToxCast chemicals [multiple concentrations]) were observed and cell morphology was assessed relative to vehicle control cultures at each harvest time point (0, 6, 24, or 48 h). […] Images were evaluated at the conclusion of the study to assess changes in cell integrity and account for the effects of chemical exposure on uncharacteristic changes in concentration-dependent gene expression profiles. The results from these determinations of apparent cytotoxicity were annotated (yes/no) alongside the corresponding qNPA data for reference.At the conclusion of each treatment period, hepatocyte cultures (96-well) were washed with 1 volume of HBSS, lysed by addition of 25 ul ArrayPlate lysis buffer (HTG, Tucson, AZ), and 70 ul/well of Denaturation Oil, denatured by incubation at 95C for 10 min, and frozen at approximately -70C until analysis by nuclease protection assay (qNPA) (Roberts et al., 2007). For qNPA analysis, cell lysates were thawed at 50C for approximately 30 min, qNPA probes were added, and samples were incubated at 95C for 10 min to begin the detection process by denaturing the target RNA, dissociating the duplexes and secondary structure hybridization. At the conclusion of the hybridization period, S1 nuclease reagent was added to each sample to digest all nonprotected nucleotides at 50C for 60-90 min. […]

Chain of Cytochrome P450 3A4 (Homo sapiens) (P08684 whole entry, looked up): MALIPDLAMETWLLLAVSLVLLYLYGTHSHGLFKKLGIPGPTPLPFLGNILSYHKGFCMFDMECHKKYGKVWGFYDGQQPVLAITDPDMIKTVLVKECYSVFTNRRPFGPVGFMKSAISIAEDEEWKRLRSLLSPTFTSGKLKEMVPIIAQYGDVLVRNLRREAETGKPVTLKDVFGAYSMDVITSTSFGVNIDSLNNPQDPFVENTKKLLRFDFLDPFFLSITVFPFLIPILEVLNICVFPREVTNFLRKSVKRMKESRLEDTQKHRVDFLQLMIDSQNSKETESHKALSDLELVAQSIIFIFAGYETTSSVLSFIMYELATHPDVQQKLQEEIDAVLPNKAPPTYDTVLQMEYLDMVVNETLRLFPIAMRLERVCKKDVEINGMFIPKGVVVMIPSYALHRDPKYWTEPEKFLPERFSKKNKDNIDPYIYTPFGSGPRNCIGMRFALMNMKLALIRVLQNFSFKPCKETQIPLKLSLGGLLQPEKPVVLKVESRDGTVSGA

SMILES | outcome | AC50
Cc1[nH]c(=O)n(C(C)(C)C)c(=O)c1Cl | inactive | 
CCC(C)Nc1c([N+](=O)[O-])cc(C(C)(C)C)cc1[N+](=O)[O-] (stereo not given) |  | 1.2 µM (active)
N#CN | inactive | 
CC(C)OC(=O)Nc1cccc(Cl)c1 |  | 12.2 µM (active)
C#CCN1C(=O)COc2cc(F)c(N3C(=O)C4=C(CCCC4)C3=O)cc21 | inactive | 
CCOC1Oc2ccc(OS(C)(=O)=O)cc2C1(C)C (stereo not given) | inactive | 
CCCN(CCC)c1c([N+](=O)[O-])cc(C(F)(F)F)cc1[N+](=O)[O-] | inactive | 
COP(=S)(OC)Oc1ccc([N+](=O)[O-])cc1 | inactive | 
COP(=O)(OC)OC=C(Cl)Cl | inactive | 
CCCN(CCOc1c(Cl)cc(Cl)cc1Cl)C(=O)n1ccnc1 | inactive | 
O=C(Nc1ccccc1)Nc1cnns1 | inactive | 
ClC1C(Cl)C(Cl)C(Cl)C(Cl)C1Cl (stereo not given) | inactive | 
COC(=O)c1ccccc1S(=O)(=O)NC(=O)N(C)c1nc(C)nc(OC)n1 | inactive | 
C[C@H]1[C@H](c2ccc(Cl)cc2)SC(=O)N1C(=O)NC1CCCCC1 |  | 1.9 µM (active)
CCC(C)(C)C(=O)OC1=C(c2ccc(Cl)cc2Cl)C(=O)OC12CCCCC2 | inactive | 
CNC(=O)Oc1cccc(N=CN(C)C)c1 | inactive | 
CC1(C)C(C=C(Cl)Cl)C1C(=O)OC(C#N)c1ccc(F)c(Oc2ccccc2)c1 (stereo not given) | inactive | 
CCOc1nc(NC)nc(NC(=O)NS(=O)(=O)c2ccccc2C(=O)OC)n1 | inactive | 

SMILES | outcome | AC50
CCc1ccc(C(=O)NN(C(=O)c2cc(C)cc(C)c2)C(C)(C)C)cc1 |  | 0.708 µM (active)
CNC(=O)Oc1ccccc1OC(C)C | inactive | 
Cc1cc(C)nc(NC(=O)NS(=O)(=O)c2ccccc2C(=O)OC2COC2)n1 | inactive | 
CCOCN(C(=O)CCl)c1c(C)cccc1CC |  | 0.328 µM (active)
OCCOc1ccccc1 | inactive | 
CCN(CC)C(=O)SCc1ccc(Cl)cc1 |  | 20 µM (active)
CC(C)(C)C(O)/C(=C\c1ccc(Cl)cc1Cl)n1cncn1 (stereo not given) |  | 1.89 µM (active)
CCC(C)(NC(=O)c1cc(Cl)c(C)c(Cl)c1)C(=O)CCl (stereo not given) | inactive | 
COP(=S)(OC)Oc1ccc(SC)c(C)c1 | inactive | 
COc1nn(CSP(=S)(OC)OC)c(=O)s1 | inactive | 
CNC(=O)CSP(=S)(OC)OC | inactive | 
O=C(O)CCCOc1ccc(Cl)cc1Cl | inactive | 
CC[C@H](C)[C@H]1O[C@]2(C=C[C@@H]1C)C[C@@H]1C[C@@H](C/C=C(\C)[C@@H](O[C@H]3C[C@H](OC)[C@@H](O[C@H]4C[C@H](OC)[C@@H](O)[C@H](C)O4)[C@H](C)O3)[C@@H](C)/C=C/C=C3\CO[C@@H]4[C@H](O)C(C)=C[C@@H](C(=O)O1)[C@]34O)O2 (tested in a mixture with another compound) | inactive | 
O=C(O)COc1ccc(Cl)cc1Cl |  | 0.49 µM (active)
O=S1OCC2C(CO1)C1(Cl)C(Cl)=C(Cl)C2(Cl)C1(Cl)Cl (stereo not given) |  | 9.06 µM (active)
CCS(=O)(=O)c1cccnc1S(=O)(=O)NC(=O)Nc1nc(OC)cc(OC)n1 | inactive | 
Clc1ccccc1-c1nnc(-c2ccccc2Cl)nn1 | inactive | 
